# Assay outcomes: PubChem BioAssay, several laboratories
# Myeloid diff 2: myeloid differentiation induction; ER-HoxA9 myeloid progenitors, lysozyme-GFP differentiation, flow cytometry; calls only at 10 µM; hit rate 1% among 360,000; AID 624256;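 active = normalized GFP-positive differentiation at or above the plate's own cutoff, the solvent-only control mean plus 3 SD; inconclusive = no clear call, values can overlap the other calls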;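 also: cells exposed to compound for four days before flow analysis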
# ABCB6 inh 2: inhibitors of human ABC transporter ABCB6 | fluorescence ratio to DMSO, % at 10 µM | K562-ABCB6 porphyrin accumulation, flow cytometry, 1 h; active compounds read low | hit rate 0.19% among 360,000;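 active = fluorescence ratio to DMSO below 75%, the collection mean minus 3 SD; inconclusive = too few cells collected in the well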;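 also: signal is porphyrin accumulated inside mitochondria; lower ratio means ABCB6 inhibition with less porphyrin fluorescence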
# Target sequence (Q9NP58 whole entry, looked up): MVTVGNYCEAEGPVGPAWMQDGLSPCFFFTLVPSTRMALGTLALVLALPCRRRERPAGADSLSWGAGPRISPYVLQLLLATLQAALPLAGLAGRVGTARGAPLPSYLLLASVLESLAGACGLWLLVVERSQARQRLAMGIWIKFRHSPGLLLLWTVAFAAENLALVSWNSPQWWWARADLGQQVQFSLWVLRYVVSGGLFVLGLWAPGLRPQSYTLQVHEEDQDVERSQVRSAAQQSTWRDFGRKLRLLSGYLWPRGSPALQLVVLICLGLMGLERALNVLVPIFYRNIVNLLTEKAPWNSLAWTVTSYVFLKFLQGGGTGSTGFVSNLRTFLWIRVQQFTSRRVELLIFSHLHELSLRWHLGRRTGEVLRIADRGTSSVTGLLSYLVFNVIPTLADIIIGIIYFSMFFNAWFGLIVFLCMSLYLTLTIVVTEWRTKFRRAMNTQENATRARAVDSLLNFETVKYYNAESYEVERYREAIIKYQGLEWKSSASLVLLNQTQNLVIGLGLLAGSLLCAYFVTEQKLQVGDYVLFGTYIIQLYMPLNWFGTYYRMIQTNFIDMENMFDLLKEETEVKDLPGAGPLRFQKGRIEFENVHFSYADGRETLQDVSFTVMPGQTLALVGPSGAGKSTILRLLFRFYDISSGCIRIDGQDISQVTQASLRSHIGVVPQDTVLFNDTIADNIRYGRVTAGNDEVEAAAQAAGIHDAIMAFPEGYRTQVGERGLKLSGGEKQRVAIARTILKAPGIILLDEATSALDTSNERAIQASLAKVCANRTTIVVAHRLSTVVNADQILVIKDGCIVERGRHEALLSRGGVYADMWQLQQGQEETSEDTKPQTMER
# TLR4-MyD88 BLA: blocks binding of human TLR4 to MyD88 | O00206+Q99836 | HeLa CL3-4 TLR4/MyD88 BLA complementation, FRET ratio | inhibition, % at 8.4 µM | hit rate 0.18% among 200,000; in the data active = inhibition above about 25%
# NOD2-RIPK2 inh: blocks binding of human NOD2 to RIPK2. inhibition, % at 4.98 µM. O43353. CHO BLA complementation NOD2-RIPK2, CCF4 ratio. AID 624267. hit rate 0.38% among 360,000; in the data active = inhibition above about 21%
# TLR9-MyD88 block: inhibitors of human TLR9-MyD88 binding | inhibition, % at 4.98 µM | AID 504734 | hit rate 0.21% among 340,000 | Q9NR96+Q99836 | CHO BLA complementation TLR9-MyD88, CCF4 FRET ratio;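 active = inhibition above the mean over all tested compounds plus 3 SD, cut at about 21% in these data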
# Numbers stand for hits; 0 = inactive; ? = inconclusive; - = no result given; + = active, no number; ! = a repeat was not active. In the library only some 1.7% were active in any assay of this set; here they are far more common.
SMILES,Myeloid diff 2,ABCB6 inh 2,TLR4-MyD88 BLA,NOD2-RIPK2 inh,TLR9-MyD88 block
COc1ccc2c(C)cc(SCC(=O)N(C)C3CCS(=O)(=O)C3)nc2c1 (centres undefined),+,0,0,0,0
COc1cccc(NC(=O)Nc2ccncc2)c1,0,0,0,0,0
CCn1nc(NC(=O)Cc2ccc(OC)cc2)c2cc3cc(C)ccc3nc21,0,0,-,0,0
Cc1[nH]c2ccccc2c1C(=O)CSC(=S)N1CCOCC1,0,0,-,0,0
O=C(CN1C(=O)CC(c2ccccc2)=Nc2ccccc21)NCc1ccccc1,0,0,0,0,0
CCOC(=O)CC1=C(C(=O)OCC)C(c2cccnc2)C(C#N)=C(N)O1 (centres undefined),0,0,0,0,0
CCc1nc2ccc(C(=O)NCCCn3ccnc3)cn2c1N(C)C(=O)C1CCCCC1,0,0,-,0,-
Cc1ccc(OCC(=O)Nc2ccc(N3CCN(C(=O)c4ccco4)CC3)cc2)cc1C,+,0,0,0,0
CN1CCCC1CCNC1C2CC3CC(C2)CC1C3 (centres undefined),0,0,0,0,0
NC[C@@H]1O[C@H](C23CC4CC(CC(C4)C2)C3)Cc2c1ccc(O)c2O,+,0,-,0,0
COCc1cc(C)nc2sc(C(=O)N3CCN(c4ccccc4)CC3)c(N)c12,0,0,0,0,0
COc1ccc(N2CCN(C(=O)c3ccc(S(=O)(=O)N4CCOCC4)cc3)CC2)cc1,+,0,0,0,0
Cc1c([N+](=O)[O-])cc(N2C(=O)C=CC2=O)cc1[N+](=O)[O-],0,0,-,0,0
Nc1cc(=O)[nH]n1C1CCCCC1,0,0,0,0,0
N=C1c2ccccc2CN1c1ccc(S(=O)(=O)N2CCCCC2)cc1,+,0,0,0,0
N#C/C(=C\c1ccc(Cl)cc1)c1nc(-c2ccco2)cs1,+,0,0,0,0
CN(C)CCCN(C(=O)/C=C/c1cccs1)c1nc2ccc(F)cc2s1,+,0,0,0,0
Cc1ccc(C)c(-c2nn(-c3cc(N4CCN(CCO)CC4)ccc3[N+](=O)[O-])c(=O)c3ccccc23)c1,0,0,0,22,0
O=C(Nc1ccc2c(c1)OCCO2)C(c1ccccc1)n1c(=O)c(-c2ccco2)nc2ccccc21 (centres undefined),0,-,-,0,-
CC1Cc2nc(SCC(=O)NCC3CCCO3)n(C)c(=O)c2S1 (centres undefined),0,0,-,0,0
CN1C(=O)S/C(=C\c2ccccc2OCc2ccc(C(=O)O)cc2)C1=O,0,0,0,0,0
COc1ccc(/C=C\C(=O)O[C@@H]2C(O)C(O[C@@H]3OC(C)[C@H](O[C@@H]4OCC(O[C@H]5O[C@H](CO)[C@@H](O)C(O)C5O)C(O)C4O)C(O)C3O)[C@H](OC(=O)[C@]34CCC(C)(C)C[C@@H]3C3=CCC5[C@@]6(C)CC(O)C(O[C@@H]7OC(CO)C(O)[C@H](O)[C@H]7O)[C@@](C)(C(=O)O)C6CC[C@@]5(C)[C@]3(CO)CC4)O[C@H]2C)cc1 (some centres undefined),0,0,-,0,23.9
CCOc1ccc(N=C2NC(=O)S/C2=C\c2ccc(N(C)C)cc2)cc1,+,0,0,0,0
CCC(NC(=O)C1CCCC1)c1ccccc1 (centres undefined),0,0,-,0,0
CCCN(CCC)CC(C)(C)NS(=O)(=O)c1ccc(Cl)cc1,0,0,-,0,0
SMILES,Myeloid diff 2,ABCB6 inh 2,TLR4-MyD88 BLA,NOD2-RIPK2 inh,TLR9-MyD88 block
O=C(Nc1ccc(Cn2cccn2)cc1)c1ccc(COc2cccc(Br)c2)cc1,+,0,0,0,0
O=C1C=CN(C2OC(CO)C(O)C2O)C(=O)C1 (centres undefined),+,0,-,0,0
CC(C)(C)OC(=O)n1cc(/C=N/NC(=O)c2ccco2)c2ccccc21,+,0,-,0,0
CS(=O)(=O)Nc1ccc(C2=NN(S(C)(=O)=O)C(c3ccccc3)C2)cc1 (centres undefined),0,0,0,0,0
COc1ccccc1Nc1nc(Cl)c(C=O)s1,+,0,0,0,0
CC1(c2ccc(Cl)cc2)NC(=O)N(CC(=O)N2CCN(C(=O)c3cccs3)CC2)C1=O (centres undefined),0,0,-,0,0
COC(=O)c1cc(NC(=O)CCc2c(C)nc3ncnn3c2C)cc(C(=O)OC)c1,+,0,0,0,0
Cc1cc(/C=C2\NC(=S)N(C)C2=O)ccc1N1CCCC1,+,0,0,0,0
Cc1ccc(Cl)cc1NC(=O)CC1NC2CCCCC2NC1=O (centres undefined),+,0,0,0,0
C=CCn1c(SCC(=O)c2cccs2)nc2sc(C)c(C)c2c1=O,+,0,0,0,0
COc1ccc(/C=N/Nc2ccc([N+](=O)[O-])cc2)cc1Cn1cc([N+](=O)[O-])cn1,0,0,0,0,0
COc1ccc(/C=C/C(=O)c2ccccc2)c(OC)c1,0,0,0,0,0
CCC(C(=O)Nc1ccccc1OC)n1c(C(=O)OC)cc2ccsc21 (centres undefined),+,0,0,0,0
O=S(=O)(c1ccc(SCc2ccccc2F)nc1)N1CCCC1,0,0,-,0,0
COc1ccc(-c2nn(-c3ccccc3)cc2/C=C/C(=O)OCC(=O)Nc2ccc(C#N)cc2)cc1,0,0,0,0,0
N/C(=N\OC(=O)CCC(=O)O)c1ncc(C(F)(F)F)cc1Cl,+,0,0,0,0
COc1ccc(-c2cc(C(=O)N3CCN(c4ccccn4)CC3)c3ccccc3n2)cc1,+,0,0,0,0
CCCOc1ccccc1/C=C(\C#N)C(=O)Nc1cccc(C)n1,+,0,-,0,0
CCCc1nnc(NC(=O)c2cc3ccccc3o2)s1,+,0,-,0,0
COc1ccccc1NC(=O)C1=C(C)NC2=C(C(=O)CCC2)C1c1ccc2c(c1)OCO2 (centres undefined),0,0,0,0,0
CC(C)Nc1nc2ccccc2c(=O)[nH]1,0,0,0,0,0
O=[N+]([O-])c1ccc(Nc2ccccc2O)c([N+](=O)[O-])c1,+,0,-,0,0
CCOc1ccc(N=Nc2c(=O)[nH]n3c(=O)c4c([nH]c23)CCCC4)cc1,+,0,0,0,0
Cc1ccc(-c2cn3nc(-c4ccccc4)c(-c4ccccc4)nc3n2)cc1,+,0,-,0,-
O=C(Cc1ccc(Cl)cc1Cl)NC1CCCCCC1,+,0,-,0,0
SMILES,Myeloid diff 2,ABCB6 inh 2,TLR4-MyD88 BLA,NOD2-RIPK2 inh,TLR9-MyD88 block
Nc1cccc2c(O)cccc12,+,0,-,0,0
COc1cccc2cc(-c3nc4ccccc4o3)c(=O)oc12,+,0,0,0,0
CC1=C(C)/C(=N\OS(=O)(=O)c2ccccc2)C=CC1=O,-,0,0,75.7,0
Cc1cccc(NC(=O)c2csnn2)n1,0,0,0,0,0
COc1ccc(CCNC(=O)CN(c2ccc(OC)c(OC)c2)S(=O)(=O)c2ccc(C)cc2)cc1,+,0,-,0,0
COc1cc(OC)cc(C(=O)NC(=S)Nc2ccc3c4c(cccc24)CC3)c1,+,0,0,0,0
COCCNC(=O)C1(C)CCN(C(=O)c2ccc3c(c2)C(C)(C)CCC3(C)C)C1 (centres undefined),0,0,-,0,-
CN1CCc2nc(SCC(=O)Nc3ccc(OC(F)(F)F)cc3)c(C#N)c(-c3cccs3)c2C1,+,0,0,0,0
CC(C)Cc1nnc(NC(=O)CCC(=O)N2CCN(c3ccc(Cl)cc3)CC2)s1,0,0,-,0,0
Cc1ccc(NC(=O)Cc2ccc(Cl)cc2)cc1S(=O)(=O)N1CCCCCC1,?,0,-,0,0
CN(C)S(=O)(=O)c1ccc2c(c1)/C(=C/c1cc3c([nH]1)CCCC3)C(=O)N2,+,0,-,0,0
Cc1ccc(N2C(=O)c3cccc4c([N+](=O)[O-])ccc(c34)C2=O)c2cccnc12,?,0,-,0,0
COc1ccc(N2CCN(C(=O)c3ccc(S(=O)(=O)N4CCCC4)cc3)CC2)cc1,0,0,-,0,0
